Assay results published in PubChem BioAssay (NCI).
This is part of a sample that, as a whole, favours compounds with a hit. Of some 79,000 tested, about 15% had one in any assay. The source made the active and inactive calls. Rule as the data show it: active = growth inhibition above about 70%; inactive = the rest. Where a SMILES comes first, the peptide text is derived from it. [ ]: non-standard residue; d: D form. The star is where a group is joined. Cbz = O=C(OCc1ccccc1)*; Nva = CCC[CH](N)C(=O)O

How the values were obtained:
[1] = NCI Yeast Anticancer Drug Screen. Data for the rad50 strain (AID 155);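 also: 0% = growth of vehicle-only cultures of the same strain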; conditions: S. cerevisiae rad50 strain growth inhibition; at 50.0 µM; active compounds read high
Summary of the method: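 Growth of the mutant yeast was measured after compound exposure and referenced to vehicle-treated cultures.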

[2] = NCI Yeast Anticancer Drug Screen. Data for the mec2-1 strain (AID 157); conditions: S. cerevisiae mec2-1 strain, at 50.0 µM, active compounds read high
Summary of the method: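 Test agents were screened against the mec2-1 yeast strain, with defined DNA repair or cell cycle alteration. Growth was scored as inhibition against vehicle-only controls.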

[3] = NCI Yeast Anticancer Drug Screen. Data for the sgs1 mgt1 strain (AID 161);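 also: 0% = growth of cultures given vehicle only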; conditions: S. cerevisiae sgs1 mgt1 strain, at 50.0 µM, active compounds read high
Summary of the method: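 Inhibition of yeast growth, normalised to vehicle-treated controls, is reported for a strain bearing genetic alterations in DNA damage repair.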

[4] = NCI Yeast Anticancer Drug Screen. Data for the cln2 rad14 strain (AID 165);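 also: 0% = growth equal to vehicle treated cultures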; conditions: S. cerevisiae cln2 rad14 strain, at 50.0 µM, active compounds read high
Summary of the method: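 Growth of compound-exposed yeast (cln2 rad14 genotype) measured and expressed as inhibition relative to vehicle.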

[5] = NCI Yeast Anticancer Drug Screen. Data for the bub3 strain (AID 167); conditions: S. cerevisiae bub3 mutant strain, at 50.0 µM, active compounds read high
Summary of the method: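 Whole-cell yeast assay. The mutant strain was incubated with compounds, and growth inhibition was determined by comparison with vehicle-treated cells.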

[6] = NCI Yeast Anticancer Drug Screen. Data for the mlh1 rad18 strain (AID 175); conditions: S. cerevisiae mlh1 rad18 strain growth inhibition; at 50.0 µM; active compounds read high
Summary of the method: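 In this whole-cell yeast screen, a strain with altered DNA damage repair is challenged with compound, and its growth is measured against matched vehicle-treated controls.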

Measured: growth inhibition

Cc1cccc(C)c1N1C(=O)C(=O)C(c2nc3ccccc3s2)C(=Nc2cccc3c(=O)[nH][nH]c(=O)c23)C1=O (stereo unspecified)
inactive: [1] 30.5% | [2] 13.9% | [3] 17.6% | [4] 23.2% | [5] 0.95% | [6] 23.7%

COc1cc(C=O)ccc1OC(=O)Nc1cccc(Cl)c1C
inactive: [1] -0.55% | [2] 18.6% | [3] 15.8% | [4] 1.9% | [5] 37.2% | [6] 17.8%

Nc1c(S(=O)(=O)O)cc(Nc2cccc(S(N)(=O)=O)c2)c2c1C(=O)c1ccccc1C2=O
inactive: [1] 5.05% | [2] 1.1% | [3] -42.4% | [4] -7.65% | [5] -17.1% | [6] 24.6%

C/C(=N\NC(=O)C[N+](C)(C)C)c1sc(-c2cccnc2)nc1C
inactive: [1] 5.4% | [2] -26.1% | [3] 6.5% | [4] 20.9% | [5] -4.4% | [6] -4.05%

CC(C)(C)OC(=O)C1CCC/C1=N/Nc1ccc([N+](=O)[O-])cc1[N+](=O)[O-] (stereo unspecified)
inactive: [1] -38.3% | [2] -46% | [3] 10.3% | [4] 24.2% | [5] 20.7% | [6] -11.6%

O=c1nc2c(c(-c3ccc(Br)cc3)[nH]1)COC/C2=C\c1ccc(Br)cc1
inactive: [1] 31.1% | [2] 17.2% | [3] 35.8% | [4] 8% | [5] 18.1% | [6] 31.3%

CC(NC1=CC(=O)c2cccnc2C1=O)C(O)c1ccccc1 (stereo unspecified)
active: [1] 82.8% | [2] 80.8% | [3] 72.1% | [6] 71.3%
inactive: [4] 27.5% | [5] 64.2%

CC(=O)C(C(C)=O)C(c1ccccn1)C(C(C)=O)C(C)=O
inactive: [1] -6.7% | [2] -0.65% | [3] -4.05% | [4] -0.65% | [5] 6.8% | [6] -6.45%

O=C(NCc1ccccc1)NCc1ccccc1
inactive: [1] -25.5% | [2] -0.65% | [3] -2.5% | [4] -13.8% | [5] -18.4% | [6] -4.5%

Cc1nc2cccc([N+](=O)[O-])c2s1
inactive: [1] 15.2% | [2] 1.7% | [3] 28.4% | [4] 11.7% | [5] 17.4% | [6] 20.4%

CCCC(NC(=O)OCc1ccccc1)C(=O)NC(CCSC)C(N)=O (stereo unspecified) (Cbz-[Nva]-Met-NH2; configuration not given here)
inactive: [1] 28.2% | [2] -5.35% | [3] -5.95% | [4] 5.6% | [5] -4.6% | [6] -27.9%

COc1ccc(C(=O)c2ccc(C)c3c(C)cccc23)cc1
inactive: [1] 4.5% | [2] -9.55% | [3] 4.9% | [4] -16.6% | [5] -7.9% | [6] 4.85%

CC(C)(CCC(=O)O)CCC(=O)O
inactive: [1] 16.3% | [2] 17.6% | [3] 15.8% | [4] -6.05% | [5] -4% | [6] 36%

CC(C)CCCC(C)CCCl (stereo unspecified)
inactive: [1] 3.85% | [2] -1.1% | [3] -5.85% | [4] 1.95% | [5] 3.2% | [6] -0.2%

C#CCN(C(=O)C(F)(F)F)C(/C=C\C(=O)OC)(C(=O)OCC)C(=O)OCC
inactive: [1] -10.3% | [2] -24.9% | [3] -0.45% | [4] -4.5% | [5] -17.2% | [6] -2.55%

CCN(C(=S)Nc1cccc(OC)c1)c1ccccc1
inactive: [1] -17.2% | [2] -36.9% | [3] 18% | [4] -1.45% | [5] -17.1% | [6] -6.8%

O=C1c2ccccc2CC12CCC1(CC2)OCCO1
inactive: [1] -14% | [2] -1% | [3] 3.55% | [4] 26.6% | [5] -12.5% | [6] -23.6%

CCCCCCc1ccc2c3cccc4cccc(c5cccc1c52)c43
inactive: [1] -9.25% | [2] -15.6% | [3] -22.1% | [4] -34.2% | [5] -11.1% | [6] -25.6%

O=C(Nc1ccccc1)Oc1ccc(/C=N/Sc2cccc([N+](=O)[O-])c2)cc1
inactive: [1] 67.1% | [2] 60.6% | [4] 21.2% | [6] 62.2%
active: [3] 73.8% | [5] 73.8%

CC(O)C1(O)C(O)CC(OC2c3cc4c(c(O)c3[C@@H]3C[C@@]2(C)OC32C=c3cc[nH]c3=N2)C(=O)c2cccc(O)c2C4=O)OC1C (stereo partly specified)
inactive: [1] 63.5% | [2] 41.1% | [3] 60% | [4] 50.4% | [5] 52% | [6] 67.6%

CC(=O)OC1CCC2(C)C3CCC4(C)C(C(C)CCCC(C)C)CCC4C3CC(=O)C23CC13 (stereo unspecified)
inactive: [1] 32% | [2] -3.85% | [3] 13.2% | [4] 6.9% | [5] -6.3% | [6] 17.9%

Clc1ccc(-c2nnc(-c3ccc4ccccc4c3)o2)cc1
inactive: [1] -43% | [2] -60.8% | [3] -22.2% | [4] 3.1% | [5] -47.5% | [6] -25.4%

CCCCSC(CC(O)C(O)COC(=O)c1ccc([N+](=O)[O-])cc1)SCCCC (stereo unspecified)
inactive: [1] -12.1% | [2] 1.95% | [3] 2.7% | [4] 13% | [5] -4.85% | [6] -5.85%

C=C1c2[nH]c3ccccc3c2CC(C(=O)O)N1C(O)c1ccc(S(=O)(=O)O)cc1 (stereo unspecified)
inactive: [1] 11.5% | [2] -7.95% | [3] -3.5% | [4] -45.6% | [5] -8.05% | [6] 3.75%

Cc1nc2c(ncn2C2OC(CO)C(O)C2O)c(=O)[nH]1 (stereo unspecified)
inactive: [1] -2.7% | [2] 11.2% | [3] -2.7% | [4] -3.7% | [5] 0.85% | [6] -18.4%

c1ccc2c(OCCSCCCCCCCCCCSCCOc3cccc4ccccc34)cccc2c1
inactive: [1] 18.9% | [2] -5.55% | [3] -2.25% | [4] 7.75% | [5] -3.6% | [6] -9.25%

CC(C)(C)c1ccc(O)c(C(=O)O)c1
inactive: [1] 3.55% | [2] -0.95% | [3] -5.8% | [4] -4% | [5] -35.1% | [6] -23.2%

CC(=O)OC1Cc2ccccc2C1OC(C)=O (stereo unspecified)
inactive: [1] -1.9% | [2] 9.4% | [3] -8.8% | [4] -9.8% | [5] -19.4% | [6] 7.1%

O=C(O)CS(=O)(=O)Cc1ccc(Cl)cc1Cl
inactive: [1] 15.6% | [2] 20.4% | [3] 24% | [4] 12.8% | [5] 25.1% | [6] 18.6%

C=CC1C(=O)N(C)[C@H](C(C)(C)C)N1C(=O)c1ccccc1 (stereo partly specified)
inactive: [1] 1.5% | [2] 11.9% | [3] 9.1% | [4] -18.9% | [5] 2% | [6] 10%

O=S(=O)([O-])c1ccc2c[n+]3ccccc3cc2c1
inactive: [1] -16.1% | [2] 5% | [3] -0.95% | [4] -44.6% | [5] 6.1% | [6] -10.3%

Oc1ccc(-c2nc(-c3cccnc3)c(-c3ccc(Cl)cc3)[nH]2)cc1
active: [6] 81.7%
inactive: [1] 3.25% | [2] -19.2% | [3] 19.9% | [4] 12.8% | [5] 39.6%

COc1ccc(C2C(=O)C(Cl)N2Nc2nc(C)cc(=O)[nH]2)cc1OC (stereo unspecified)
inactive: [1] 1.45% | [2] -18.9% | [3] 4.2% | [4] -2.3% | [5] -27.9% | [6] -15.8%

Cc1ccc(NC(=O)Nc2ccc(Cl)cc2)c(C)c1
inactive: [1] -12.8% | [2] -6% | [3] 1.65% | [4] -28.6% | [5] 5.6% | [6] -0.65%

NC(CS)=NCc1ccccc1
inactive: [1] 0.65% | [2] -1.35% | [3] -12.9% | [4] -86.6% | [5] 8.85% | [6] -6%

OC(CCl)CN1CCN(CC(O)CCl)CC1 (stereo unspecified)
inactive: [1] -3.05% | [2] 12.3% | [3] 2.55% | [4] 13.5% | [5] -9.55% | [6] -24.8%
